Data from PubChem BioAssay.
Active and inactive are the calls of the source. Cut-off read from the data, not from the text of the source, unless noted: active = inhibition above about 42%; inactive = the rest.

System: not listed separately
Experiment: StAR promoter reporter inhibitors, counter-screen for LRH-1 inverse agonist project, cell-based, luminescence, high throughput (AID 651611; in the data active = inhibition above about 28%)
Conditions: StAR promoter luciferase reporter counterscreen, at 3.6 µM, stronger effect = higher value
With `Nc1ccc(Nc2ccncc2[N+](=O)[O-])cc1` the inhibition was 2.61% (inactive).
In the case of `COc1cc(OC)cc(C(=O)N[C@H](C(=O)OCC(=O)Nc2ccc3c(c2)OCO3)C(C)C)c1`, the inhibition is reported as 14.4% (inactive).
In the case of `N#Cc1cc([N+](=O)[O-])ccc1NC(=O)COC(=O)C1CCC(=O)N1` (stereo not given), the inhibition is reported as 15.6% (inactive).
In the case of `c1ccc2c(c1)C1=NCCN1c1ccccc1-2`, the inhibition is reported as 20% (inactive).
For `CC(Oc1ccc(S(=O)(=O)N2CCCC2)cc1[N+](=O)[O-])C(=O)NC(C)c1ccccc1` (stereo not given), the inhibition was 4.94% (inactive).
For `CCCCc1c(O)nc(SCC(=O)Nc2ccc3c(c2)CCC3)[nH]c1=O`, the inhibition was 6.25% (inactive).
With `COc1cc(C)c(C(=O)Oc2cc(C)c(C(=O)O)c(O)c2C)c(O)c1C` the inhibition was 14.9% (inactive).
For `O=C(c1cc(-c2ccco2)nc2ccccc12)N(Cc1nnc(-c2ccc(Cl)cc2)o1)C1CC1`, the inhibition was -6.37% (inactive).
With `COc1ccc(OC)c(C2=NS(=O)(=O)N(C)C(C(=O)Nc3ccc(C(C)=O)cc3)=C2)c1` the inhibition was 4.76% (inactive).
With `NNC(=O)C(Cc1ccc(O)cc1)N1Cc2ccccc2C1=O` (stereo not given) the inhibition was -1.94% (inactive).
For `CC1(C)Cc2ccccc2/C(=C/C(=O)c2ccccc2)N1`, the inhibition was 0.1% (inactive).
With `COc1ccc(NC(=O)CSc2nnc(Cc3ccccc3)c(=O)n2N)c(OC)c1` the inhibition was 5.02% (inactive).
In the case of `Cc1ccc(NNC(N)=S)cc1Cl`, the inhibition is reported as 11.6% (inactive).
For `CC1(C(=O)NCc2ccco2)Cc2c(-c3cccc(C(N)=O)c3)ccnc2O1` (stereo not given), the inhibition was 49.6% (active).
With `C/C(CC1CC(C)(C)OC1=O)=N/Nc1nc(-c2ccccc2)cs1` (stereo not given) the inhibition was -5.65% (inactive).
With `CCN(CC)CC(=O)Nc1ccc(-c2nc3cc(NC(=O)CN(CC)CC)ccc3o2)cc1` the inhibition was -9.81% (inactive).
In the case of `CCOc1ccc(CCNC(=O)COC(=O)COc2ccc(Br)cc2)cc1OCC`, the inhibition is reported as 4.03% (inactive).
For `Cc1ccc(S(=O)(=O)NCc2ccncc2)c(C)c1C`, the inhibition was 17.9% (inactive).
In the case of `O=C(NCC1CCCO1)c1ccc(NC(=O)c2cccc([N+](=O)[O-])c2)cc1` (stereo not given), the inhibition is reported as 3.83% (inactive).
For `CCOc1ccc(OCCN2C(=O)NC(Cc3c[nH]c4ccccc34)C2=O)cc1` (stereo not given), the inhibition was 13.2% (inactive).
In the case of `O=C(CN1CCN(S(=O)(=O)c2cc(Cl)ccc2Cl)CC1)Nc1ccc2c(c1)OCCO2`, the inhibition is reported as 19% (inactive).
For `CS/C(=C\[N+](=O)[O-])Nc1ccc(OC(F)(F)F)cc1`, the inhibition was 42% (active).
In the case of `CCCNC(=O)c1sc2c(c1C(=O)Nc1ccccn1)CCCC2`, the inhibition is reported as -1.58% (inactive).
In the case of `CC(=O)Nc1ccc(NC(=O)CSc2nnnn2C2CCCCC2)cc1`, the inhibition is reported as 17% (inactive).
In the case of `CN(C)C(=O)Cn1c(SCC(=O)Nc2ccc3c(c2)OCO3)nc2ccccc21`, the inhibition is reported as -0.98% (inactive).

Target: Nuclear receptor subfamily 5 group A member 2 (Homo sapiens) (UniProt O00482)
Sequence (O00482 whole entry, looked up): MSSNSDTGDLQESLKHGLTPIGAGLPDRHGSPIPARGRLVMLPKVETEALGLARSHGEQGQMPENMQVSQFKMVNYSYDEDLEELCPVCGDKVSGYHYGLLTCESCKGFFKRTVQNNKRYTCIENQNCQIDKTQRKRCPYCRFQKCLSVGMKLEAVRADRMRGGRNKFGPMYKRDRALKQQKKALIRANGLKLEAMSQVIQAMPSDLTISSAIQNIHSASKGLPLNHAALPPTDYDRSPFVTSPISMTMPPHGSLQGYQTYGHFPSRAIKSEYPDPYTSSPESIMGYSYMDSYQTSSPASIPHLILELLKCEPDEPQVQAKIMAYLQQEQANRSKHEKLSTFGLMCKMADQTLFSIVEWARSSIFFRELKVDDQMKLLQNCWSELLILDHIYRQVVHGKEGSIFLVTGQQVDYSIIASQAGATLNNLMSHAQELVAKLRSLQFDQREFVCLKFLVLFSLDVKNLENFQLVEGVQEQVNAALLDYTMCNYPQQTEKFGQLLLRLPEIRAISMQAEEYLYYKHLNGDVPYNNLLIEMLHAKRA
Experiment: LRH-1 (NR5A2) inverse agonists, retest, confirmation, cell-based, luminescence (AID 651613);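 note: HEK293T cells co-transfected with LRH-1 and StAR promoter luciferase reporter; 0% = vehicle wells and 100% = parental cells lacking receptor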
Conditions: cell-based LRH-1 luciferase reporter, inverse agonism; at 3.6 µM; stronger effect = higher value
For `CCCOc1ccc(Cn2cnc3ccccc32)cc1`, the inhibition was 54.6% (active).
With `O=C(Cn1cc(COc2ccc(C(=O)c3ccccc3)cc2)nn1)c1ccc(O)cc1` the inhibition was 47.4% (active).
With `COc1ccccc1N1CCN(C(=O)C2c3ccccc3Oc3ccccc32)CC1` the inhibition was 26% (inactive).
In the case of `CS(=O)(=O)N1CCc2cc(-c3csc(NC(=O)Cc4cccs4)n3)ccc21`, the inhibition is reported as 53.8% (active).
In the case of `C=CC[n+]1c(-c2ccc(Cl)cc2Cl)csc1Nc1c(C)n(C)n(-c2ccccc2)c1=O`, the inhibition is reported as 58.7% (active).
In the case of `O=C(Nc1cccc2ncccc12)c1ccc([N+](=O)[O-])o1`, the inhibition is reported as 69.9% (active).
For `COc1cc(/C=C2/SC(=Nc3ccc(O)cc3)NC2=O)ccc1O`, the inhibition was 48.5% (active).
For `N#CCc1ccc(OCCCN2CCC(C(O)(c3ccccc3)c3ccccc3)CC2)cc1`, the inhibition was 40.8% (inactive).
For `CCn1c2ccccc2c2cc(/C=N/n3c(-c4cc(C)[nH]n4)n[nH]c3=S)ccc21`, the inhibition was 4.98% (inactive).
For `Cc1onc(-c2c(F)cccc2Cl)c1C(=O)Nc1cccc2nsnc12`, the inhibition was 52.1% (active).
In the case of `COc1ccc(O)c(/C=N/Nc2nc(Nc3ccccc3)nc(-n3nc(C)cc3C)n2)c1`, the inhibition is reported as -28.7% (inactive).
For `COc1ccccc1N1CCN(C(=O)CSc2nc3ccccc3o2)CC1`, the inhibition was 30.2% (inactive).
For `Cc1cccc(NC(=O)CSc2nc3[nH]ncc3c(=O)[nH]2)c1C`, the inhibition was 56.4% (active).
For `Cc1cc2ccccn2c1C(=O)c1cccc([N+](=O)[O-])c1`, the inhibition was 44% (active).
With `CCc1ccccc1NC(=O)CSc1nnc([C@@H](NC(=O)OC(C)(C)C)C(C)C)o1` the inhibition was 45.9% (active).
With `Nc1ccc(Nc2ccncc2[N+](=O)[O-])cc1` the inhibition was 65.6% (active).
With `COc1cc(OC)cc(C(=O)N[C@H](C(=O)OCC(=O)Nc2ccc3c(c2)OCO3)C(C)C)c1` the inhibition was 48.1% (active).
For `N#Cc1cc([N+](=O)[O-])ccc1NC(=O)COC(=O)C1CCC(=O)N1` (stereo not given), the inhibition was 53.7% (active).
In the case of `c1ccc2c(c1)C1=NCCN1c1ccccc1-2`, the inhibition is reported as 104% (active).
With `CC(Oc1ccc(S(=O)(=O)N2CCCC2)cc1[N+](=O)[O-])C(=O)NC(C)c1ccccc1` (stereo not given) the inhibition was 52.3% (active).
For `CCCCc1c(O)nc(SCC(=O)Nc2ccc3c(c2)CCC3)[nH]c1=O`, the inhibition was 37.2% (inactive).
With `COc1cc(C)c(C(=O)Oc2cc(C)c(C(=O)O)c(O)c2C)c(O)c1C` the inhibition was 73.8% (active).
With `O=C(c1cc(-c2ccco2)nc2ccccc12)N(Cc1nnc(-c2ccc(Cl)cc2)o1)C1CC1` the inhibition was -5.73% (inactive).
With `COc1ccc(OC)c(C2=NS(=O)(=O)N(C)C(C(=O)Nc3ccc(C(C)=O)cc3)=C2)c1` the inhibition was 44.8% (active).
For `NNC(=O)C(Cc1ccc(O)cc1)N1Cc2ccccc2C1=O` (stereo not given), the inhibition was 20.6% (inactive).
In the case of `CC1(C)Cc2ccccc2/C(=C/C(=O)c2ccccc2)N1`, the inhibition is reported as 39% (inactive).
For `COc1ccc(NC(=O)CSc2nnc(Cc3ccccc3)c(=O)n2N)c(OC)c1`, the inhibition was 51% (active).
With `Cc1ccc(NNC(N)=S)cc1Cl` the inhibition was 53.4% (active).
In the case of `CC1(C(=O)NCc2ccco2)Cc2c(-c3cccc(C(N)=O)c3)ccnc2O1` (stereo not given), the inhibition is reported as 57.9% (active).
In the case of `C/C(CC1CC(C)(C)OC1=O)=N/Nc1nc(-c2ccccc2)cs1` (stereo not given), the inhibition is reported as 47.3% (active).
For `CCN(CC)CC(=O)Nc1ccc(-c2nc3cc(NC(=O)CN(CC)CC)ccc3o2)cc1`, the inhibition was 42.5% (active).
In the case of `CCOc1ccc(CCNC(=O)COC(=O)COc2ccc(Br)cc2)cc1OCC`, the inhibition is reported as 49.1% (active).
With `Cc1ccc(S(=O)(=O)NCc2ccncc2)c(C)c1C` the inhibition was 56.9% (active).
In the case of `O=C(NCC1CCCO1)c1ccc(NC(=O)c2cccc([N+](=O)[O-])c2)cc1` (stereo not given), the inhibition is reported as 56.2% (active).
With `CCOc1ccc(OCCN2C(=O)NC(Cc3c[nH]c4ccccc34)C2=O)cc1` (stereo not given) the inhibition was 54.9% (active).
In the case of `O=C(CN1CCN(S(=O)(=O)c2cc(Cl)ccc2Cl)CC1)Nc1ccc2c(c1)OCCO2`, the inhibition is reported as 59.6% (active).
For `CS/C(=C\[N+](=O)[O-])Nc1ccc(OC(F)(F)F)cc1`, the inhibition was 83.9% (active).
With `CCCNC(=O)c1sc2c(c1C(=O)Nc1ccccn1)CCCC2` the inhibition was 47.1% (active).
With `CC(=O)Nc1ccc(NC(=O)CSc2nnnn2C2CCCCC2)cc1` the inhibition was 57.9% (active).
For `CN(C)C(=O)Cn1c(SCC(=O)Nc2ccc3c(c2)OCO3)nc2ccccc21`, the inhibition was 22.2% (inactive).
